Assay outcomes deposited in PubChem by National Center for Advancing Translational Sciences (NCATS).
HT1080NT lethal: qHTS for induction of synthetic lethality in tumor cells producing 2HG: qHTS for the HT-1080-NT fibrosarcoma cell line; Potency, µM (highest dose often 46.1 µM), usual class: cytotoxic; HT-1080-NT fibrosarcoma viability, CellTiter-Glo ATP luminescence, 48 h; 1.6% of 360,000 active;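 further: NT is the 2HG producing partner of a matched IDH1 knockdown line; nearly all actives have a fitted effect of over 55% in size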
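A 48-hour cytotoxicity screen used HT-1080-NT cells plated 2 hours before compound delivery. ATP-based CellTiter-Glo luminescence measured viability, normalized to DMSO and no-cell controls.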
TDP1 cell CPT: qHTS for Inhibitors of human tyrosyl-DNA phosphodiesterase 1 (TDP1): qHTS in cells in presence of CPT; chicken DT40 Tdp1-/-;hTDP1 cells + 20 nM CPT, ATP luminescence, 48 h; Potency, µM (titrated, usually from 46.2 µM), actives largely listed as inhibitors; 12% of 420,000 active; further: nearly all actives have a fitted effect of over 55% in size
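Chicken DT40 Tdp1-/- cells stably complemented with human TDP1 were seeded at 400 cells/well in medium containing 20 nM camptothecin, exposed to pin-transferred compounds, and grown at 37 °C for at least 48 hr. Viability was read as ATP luminescence.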
HT1080 IDH1KD tx: qHTS for induction of synthetic lethality in tumor cells producing 2HG: qHTS for the HT-1080-IDH1KD cell line; HT-1080 IDH1 knockdown viability, ATP luminescence, 48 h; Potency, µM (series often up to 46.1 µM), usual class: cytotoxic; 2% of 360,000 active
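HT-1080-IDH1KD cells (IDH1 knocked down), 750/well in RPMI with 5% FBS, treated with compound 48 h at 37 degrees C. Viability by CellTiter-Glo luminescence, normalised to DMSO and no-cell wells; concentration-response curves classed.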
ELG1 DNA repair: qHTS screen for small molecules that inhibit ELG1-dependent DNA repair in human embryonic kidney (HEK293T) cells expressing luciferase-tagged ELG1; Potency, µM (top dose mostly 46.1 µM), usual class: inhibitors; 2.3% of 330,000 active; AID 504467, 2011; HEK293T ELG1-luciferase reporter, luminescence, 16 h; DNA damage induced by 5-fluorouridine; further: nearly all actives have a fitted effect of over 55% in size
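Quantitative HTS, concentration-response format. 2,000 cells/well co-treated with 5-fluorouridine and compound, 16 hr in 5% CO2 at 37 °C; ONE-Glo luminescence read after 30 min.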
DT40 TDP1 no CPT: qHTS for Inhibitors of human tyrosyl-DNA phosphodiesterase 1 (TDP1): qHTS in cells in absence of CPT; AID 686978, 2013; 15% of 420,000 active; DT40 Tdp1-/- hTDP1 cells, no CPT, ATP luminescence, 48 h; Potency, µM (highest dose often 46.2 µM), actives largely listed as inhibitors; further: nearly all actives have a fitted effect of over 55% in size
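Chicken DT40 Tdp1-/- cells stably complemented with human TDP1 were seeded at 400 cells/well with DMSO in place of 20 nM camptothecin. After compound pinning, cells grew at least 48 hr at 37 °C; viability read by CellTiter-Glo luminescence.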
IL-1B inflam inh: qHTS for Inhibitors of Inflammasome Signaling: IL-1-beta AlphaLISA Primary Screen | THP-1 LPS/ATP IL-1B secretion, AlphaLISA, 16 h; hits give low values | activity change, % at 57.5 µM | 4.7% of 360,000 active | AID 743279, 2014; in the data active means activity change below about -50%; inconclusive means mostly about -30% to -49%
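Secreted IL-1B measured by AlphaLISA bead assay after 16 h compound exposure of THP-1 cells; compounds (final up to 57.5 uM) added 1 h before LPS (250 ng/mL) and ATP (1.25 mM) stimulation; lower signal means less secretion.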
Large screens that a line does not name were inactive. Hits are enriched below; roughly 19% of the tested compounds scored in any of these assays. Unless noted, the call rests on the fitted dose curve; in most records, active means well fitted curve in the direction sought with a large enough effect; inconclusive means small, poorly fitted or top-dose-only effect, or another doubt; inactive means no such curve, though single readings can be large; an effect the other way counts as inactive or inconclusive.

CCN(CC)S(=O)(=O)c1ccc2c(c1)N(CC(=O)NCCCN1CCN(c3ccc(OC)cc3)CC1)C(=O)CO2	DT40 TDP1 no CPT inconclusive (no result: HT1080NT lethal, HT1080 IDH1KD tx, ELG1 DNA repair, IL-1B inflam inh)
Cc1csc2nc(CCNS(=O)(=O)c3cccs3)cn12	ELG1 DNA repair inconclusive
COc1cccc(NC(=O)COC(=O)C2CC3CCCC(C2)C3=O)c1 (stereo unspecified)	none
O=C(OC1CCOC1=O)c1cc(S(=O)(=O)N2CCOCC2)c(Cl)cc1Cl (stereo unspecified)	none
COc1cccc(C(=O)COC(=O)c2cccs2)c1	ELG1 DNA repair inconclusive
NNC(=S)Nc1c(F)cc(F)cc1Br	TDP1 cell CPT inconclusive, DT40 TDP1 no CPT 13µM
Cc1cc(C)cc(NC(=S)N2CC(C)OC(C)C2)c1 (stereo unspecified)	none
CCCC(c1nnnn1C(C)(C)CC)N(Cc1ccco1)Cc1cc2ccc(OC)cc2[nH]c1=O (stereo unspecified)	TDP1 cell CPT inconclusive, ELG1 DNA repair inconclusive, DT40 TDP1 no CPT inconclusive, IL-1B inflam inh inconclusive
CCCCn1c(=O)[nH]c(=O)c2c(C(=O)OCC)cc(-c3ccc(OC(F)F)cc3)nc21	TDP1 cell CPT inconclusive, ELG1 DNA repair inconclusive, DT40 TDP1 no CPT inconclusive
Cc1nn(-c2ccccc2)c2c1c(C)c(CCC(=O)N1CCOCC1)c(=O)n2C	TDP1 cell CPT 23µM, DT40 TDP1 no CPT inconclusive
CCSc1nnc(NC(=O)C2Cc3ccccc3CN2S(=O)(=O)CC)s1 (stereo unspecified)	TDP1 cell CPT inconclusive, ELG1 DNA repair inconclusive, DT40 TDP1 no CPT 16.4µM
CCOC(=O)c1ccc(OC)c(OC)c1Cl	none
CCCCNC(=O)CSc1nc(Cc2ccccc2)nc2ccccc12	TDP1 cell CPT inconclusive, DT40 TDP1 no CPT inconclusive
COc1ccc(OC)c(N(CC(=O)NCCSCc2ccco2)S(=O)(=O)c2ccccc2)c1	TDP1 cell CPT inconclusive, DT40 TDP1 no CPT 15µM
COCCNC(=O)C1=C(N)C(C(=O)Nc2ccc(C)c(S(=O)(=O)N3CCCCC3)c2)SC1=Nc1ccc(C)cc1C (stereo unspecified)	HT1080NT lethal 13µM, TDP1 cell CPT 18µM, HT1080 IDH1KD tx inconclusive, ELG1 DNA repair inconclusive, DT40 TDP1 no CPT 18µM
COc1ccc(-c2csc(N(CC3CCCO3)C(=O)c3cccs3)n2)cc1 (stereo unspecified)	TDP1 cell CPT 11.6µM, ELG1 DNA repair inconclusive, DT40 TDP1 no CPT inconclusive
O=C(NCc1ccccc1)C(C1CC1)n1c(=O)c(-c2cc3ccccc3[nH]2)nc2ccccc21 (stereo unspecified)	HT1080NT lethal 23.1µM, TDP1 cell CPT inconclusive, HT1080 IDH1KD tx inconclusive, DT40 TDP1 no CPT inconclusive (no result: ELG1 DNA repair)
O=C1NC(Cc2ccc(O)cc2)c2nc3ccc(F)cc3c(=O)n2-c2cc(Cl)ccc21 (stereo unspecified)	none (no result: ELG1 DNA repair)
CN(C)c1ncnc2ccc(-c3cccc(NS(C)(=O)=O)c3)cc12	TDP1 cell CPT 21µM, DT40 TDP1 no CPT 16µM (no result: HT1080NT lethal, HT1080 IDH1KD tx, ELG1 DNA repair, IL-1B inflam inh)
CCn1c2ccccc2c2cc(CN3CCN(Cc4ccc(Cl)cc4)CC3)ccc21	TDP1 cell CPT 15µM, DT40 TDP1 no CPT inconclusive (no result: HT1080NT lethal, HT1080 IDH1KD tx, ELG1 DNA repair, IL-1B inflam inh)
Cc1ccc2cc(CN(Cc3cccs3)Cc3nnnn3C(C)(C)C)c3nnnn3c2c1	none (no result: HT1080NT lethal, TDP1 cell CPT, HT1080 IDH1KD tx, DT40 TDP1 no CPT, IL-1B inflam inh)
